Test results: PubChem BioAssay (Tox21)
Records with an inconclusive call do not appear. Calls of active or inactive are those of the source. The call rests on the fitted dose curve; in most records, active means well fitted curve in the direction sought with a large enough effect in the repeat runs; inconclusive means weak or mixed curves; inactive means no such curve, though single readings can be large; an effect the other way counts as inactive or inconclusive.

Assays:
[1] = qHTS RealTime-Glo MT Cell Viability Assay in HEK293 cells - 0 hour (AID 1224880); further: top concentration of the series differs between compounds; nearly all actives have a fitted effect of over 45% in size
Outline: (§1)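 Luminescence readout at each listed time point; HEK293, 600 cells/well, RealTime-Glo MT reagent added with cells; compounds pinned (23 nL in DMSO) after 5 h at 37 C; continuous culture at 37 C.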

[2] = A CellTox Green Cytotoxicity Assay to monitor cytotoxicity in HEK293 cells - 32 hour (AID 1224881); further: nearly all actives have a fitted effect of over 40% in size
Outline: (§2)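 Read-out: fluorescence of a cell-impermeant cyanine dye staining DNA of dead cells, proportional to cytotoxicity. HEK293, 600 cells/well with reagent, compound (23 nL DMSO) added after 5 h; reads at 0, 8, 16, 24, 32, 40 h.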

[3] = A CellTox Green Cytotoxicity Assay to monitor cytotoxicity in HepG2 cells - 0 hour (AID 1224882); further: nearly all actives have a fitted effect of over 35% in size
Outline: (§3)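 HepG2, 600 cells/well premixed w/ CellTox Green; 5 h settle, 37 C/5% CO2; pintool cpd add (DMSO); 37 C, 40 h; fluorescence read at 0, 8, 16, 24, 32, 40 h.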

[4] = A CellTox Green Cytotoxicity Assay to monitor cytotoxicity in HepG2 cells - 32 hour (AID 1224883); further: nearly all actives have a fitted effect of over 50% in size
Outline: as §3

[5] = A CellTox Green Cytotoxicity Assay to monitor cytotoxicity in HEK293 cells - 8 hour (AID 1224884); further: nearly all actives have a fitted effect of over 35% in size
Outline: as §2

[6] = qHTS RealTime-Glo MT Cell Viability Assay in HepG2 cells - 16 hour (AID 1224885); further: nearly all actives have a fitted effect of over 50% in size
Outline: (§4)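 Cell number in HepG2 cultures estimated from NanoLuc luminescence generated by metabolic reduction of a prosubstrate by living cells. The homogeneous, nonlytic format allowed repeated reads at 0, 8, 16, 24, 32 and 40 h of compound exposure.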

[7] = qHTS RealTime-Glo MT Cell Viability Assay in HEK293 cells - 24 hour (AID 1224886); further: top concentration of the series differs between compounds; nearly all actives have a fitted effect of over 50% in size
Outline: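 Homogeneous bioluminescent viability format in HEK293 cells (600 cells/well). Following 5 h at 37 C/5% CO2, 23 nL compound was pintooled; the signal was measured repeatedly during 40 h incubation.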

[8] = qHTS RealTime-Glo MT Cell Viability Assay in HEK293 cells - 8 hour (AID 1224887); further: top concentration of the series differs between compounds; nearly all actives have a fitted effect of over 50% in size
Outline: as §1

[9] = A CellTox Green Cytotoxicity Assay to monitor cytotoxicity in HEK293 cells - 16 hour (AID 1224888); further: nearly all actives have a fitted effect of over 35% in size
Outline: as §2

[10] = qHTS RealTime-Glo MT Cell Viability Assay in HepG2 cells - 0 hour (AID 1224889); further: nearly all actives have a fitted effect of over 50% in size
Outline: as §4

[11] = A CellTox Green Cytotoxicity Assay to monitor cytotoxicity in HepG2 cells - 8 hour (AID 1224890); further: nearly all actives have a fitted effect of over 45% in size
Outline: as §3

[12] = qHTS assay to identify small molecule antagonists of the estrogen receptor alpha (ER-alpha) signaling pathway using the BG1 cell line in the presence of 0.1 nM 17-beta-estradiol - cell viability counter screen (AID 1259241); further: nearly all actives have a fitted effect of over 40% in size
Outline: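 Live-cell protease activity (CellTiter-Fluor fluorescence, 30 min) was read in the same wells after VM7Luc4E2 cells had been exposed to compounds with 0.1 nM 17beta-estradiol for 22 hr at 37C.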

[13] = qHTS assay to identify small molecule antagonists of the androgen receptor (AR) signaling pathway using the MDA cell line in the presence of 0.5 nM R1881 - cell viability counter screen (AID 1259242); further: nearly all actives have a fitted effect of over 45% in size
Outline: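 Live-cell protease fluorescence, CellTiter-Fluor, 30 min at 37C. Cells: MDA-kb2, 3,000/well, preincubated 5 hr. Compounds plus 0.5 nM R1881 final, 16 hr, 37C, 0% CO2.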

[14] = target: Androgen receptor (Homo sapiens) (UniProt P10275); assay: qHTS assay to identify small molecule antagonists of the androgen receptor (AR) signaling pathway using the MDA cell line in the presence of 0.5 nM R1881 (AID 1259243); further: nearly all actives have a fitted effect of over 50% in size
Chain of Androgen receptor (Homo sapiens) (P10275 whole entry, looked up): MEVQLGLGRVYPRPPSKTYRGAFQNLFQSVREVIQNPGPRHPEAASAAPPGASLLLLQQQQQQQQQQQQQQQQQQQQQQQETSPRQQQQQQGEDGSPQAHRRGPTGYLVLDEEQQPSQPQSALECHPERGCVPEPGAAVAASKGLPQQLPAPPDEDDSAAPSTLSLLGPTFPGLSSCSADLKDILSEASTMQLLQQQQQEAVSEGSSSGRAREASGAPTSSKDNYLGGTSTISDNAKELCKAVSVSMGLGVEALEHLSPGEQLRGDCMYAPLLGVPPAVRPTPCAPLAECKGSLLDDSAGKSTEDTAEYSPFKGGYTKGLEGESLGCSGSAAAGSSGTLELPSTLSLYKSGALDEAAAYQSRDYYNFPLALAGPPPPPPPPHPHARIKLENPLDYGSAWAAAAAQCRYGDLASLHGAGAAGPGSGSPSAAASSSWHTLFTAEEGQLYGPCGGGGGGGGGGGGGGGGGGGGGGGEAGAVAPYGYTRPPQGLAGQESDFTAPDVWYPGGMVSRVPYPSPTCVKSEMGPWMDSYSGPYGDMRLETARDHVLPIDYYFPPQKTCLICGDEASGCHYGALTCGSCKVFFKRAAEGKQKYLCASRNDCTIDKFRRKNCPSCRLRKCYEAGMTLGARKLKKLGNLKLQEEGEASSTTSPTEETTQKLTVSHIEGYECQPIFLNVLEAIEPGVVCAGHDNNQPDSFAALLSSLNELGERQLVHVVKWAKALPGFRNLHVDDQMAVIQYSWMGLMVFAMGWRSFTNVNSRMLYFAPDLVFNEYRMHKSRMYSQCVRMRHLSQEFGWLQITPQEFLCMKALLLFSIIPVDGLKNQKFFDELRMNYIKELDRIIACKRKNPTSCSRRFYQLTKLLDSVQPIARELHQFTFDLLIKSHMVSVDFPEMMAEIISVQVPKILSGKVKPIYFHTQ
Outline: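 MDA-kb2, MMTV-luc (AR/GR elements); 3,000 cells/well; cpd + 0.5 nM R1881 final; 16 hr 37C, 0% CO2; ONE-Glo 30 min RT; luminescence.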

[15] = target: Estrogen receptor (Homo sapiens) (UniProt P03372); assay: qHTS assay to identify small molecule antagonists of the estrogen receptor alpha (ER-alpha) signaling pathway using the BG1 cell line in the presence of 0.1 nM 17-beta-estradiol (AID 1259244); further: nearly all actives have a fitted effect of over 50% in size
Chain of Estrogen receptor (Homo sapiens) (P03372 whole entry, looked up): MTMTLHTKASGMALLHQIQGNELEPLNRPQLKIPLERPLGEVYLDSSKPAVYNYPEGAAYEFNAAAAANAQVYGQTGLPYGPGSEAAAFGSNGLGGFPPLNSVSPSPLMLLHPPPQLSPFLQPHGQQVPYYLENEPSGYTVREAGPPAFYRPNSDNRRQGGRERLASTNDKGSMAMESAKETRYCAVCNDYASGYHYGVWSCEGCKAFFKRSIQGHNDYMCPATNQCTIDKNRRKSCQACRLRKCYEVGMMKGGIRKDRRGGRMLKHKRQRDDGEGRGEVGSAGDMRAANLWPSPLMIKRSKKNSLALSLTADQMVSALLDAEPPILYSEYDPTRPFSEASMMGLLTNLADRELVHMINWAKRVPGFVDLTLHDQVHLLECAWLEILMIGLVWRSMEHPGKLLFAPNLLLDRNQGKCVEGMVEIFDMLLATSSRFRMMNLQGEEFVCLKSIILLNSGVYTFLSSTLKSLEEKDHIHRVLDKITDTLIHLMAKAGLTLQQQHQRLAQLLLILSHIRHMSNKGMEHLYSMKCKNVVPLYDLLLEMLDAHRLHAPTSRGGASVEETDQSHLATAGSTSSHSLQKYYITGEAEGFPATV
Outline: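 Luminescence after ONE-Glo (30 min, room temperature) measured ERE-luciferase activity in VM7Luc4E2 cells treated 22 h with compound and 0.1 nM final 17beta-estradiol as stimulator.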

[16] = qHTS assay to identify small molecule HDAC inhibitors (AID 1259364);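 further: wild-type HCT-116 cells with endogenous class I/II HDAC activity; top concentration of the series differs between compounds; nearly all actives have a fitted effect of over 45% in size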
Outline: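 HCT-116 (wild type), 1,500 cells/well, overnight; compound 2 hr 37C 5% CO2; HDAC-Glo I/II reagent 30 min RT; luminescence readout.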

[17] = qHTS assay to identify small molecule HDAC inhibitors - cell viability counter screen (AID 1259365)
Outline: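 HCT-116 (wild type), 1,500 cells/well, overnight 37C/5% CO2; compound in DMSO 2hr; CellTiter-Glo 30min RT; luminescence read.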

[18] = qHTS assay to identify small molecule agonists of the sonic hedgehog signaling (Shh) pathway - cell viability counter screen (AID 1259366); further: nearly all actives have a fitted effect of over 50% in size
Outline: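 CellTiter-Fluor fluorescence read-out, 1 hr at 37C, added after 23hr compound exposure. Cells: 3T3 Gli1-Luc, an NIH/3T3 clone with stably integrated Gli1-Luc reporter, plated 4hr before compound.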

[19] = qHTS assay to identify small molecule antagonists of the sonic hedgehog signaling (Shh) pathway - cell viability counter screen (AID 1259367); further: nearly all actives have a fitted effect of over 55% in size
Outline: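 Cytotoxicity was assessed in parallel with Shh reporter activity by measuring live-cell protease fluorescence (CellTiter-Fluor) in NIH/3T3 cells stably carrying Gli1-Luc, treated with compound under conditioned medium stimulation for 23 hr plus 1 hr reagent incubation.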

Measured: Potency

O=C(CCOCCOCCOCCOCCC(=O)Nc1c(I)cc(I)c(C(=O)O)c1I)Nc1c(I)cc(I)c(C(=O)O)c1I
not listed: [19]
inactive: all other assays above

OCC(CO)(CO)COCC(CO)(CO)CO
not listed: [14]
inactive: all other assays above

C=CC(=O)OCCCCCC
not listed: [14] | [15]
inactive: all other assays above

COc1cccc(OC)c1
not listed: [14] | [15]
inactive: all other assays above

CC(C)N1C(=O)c2ccccc2C1=O
not listed: [14] | [15]
inactive: all other assays above

CNC(=O)c1c(I)c(NC(=O)CCCCC(=O)Nc2c(I)c(C(=O)O)c(I)c(C(=O)NC)c2I)c(I)c(C(=O)O)c1I
not listed: [14]
inactive: all other assays above

Nc1cc(N)cc(C(=O)O)c1
not listed: [14]
inactive: all other assays above

CNc1ncnc2nc[nH]c12
not listed: [14]
inactive: all other assays above
